HT1080 IDH1KD tx: toxicity to HT-1080 IDH1 knockdown cells (counter line) | hit rate 2% among 360,000 | AID 686971 | Potency, µM (series often up to 46.1 µM), inactives show at the top dose activity, negative = toxicity, usual class: cytotoxic | HT-1080 IDH1 knockdown viability, ATP luminescence, 48 h;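 also: 0% = DMSO wells and -100% = cell-free medium wells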
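% activity derives from luminescence (CellTiter-Glo), normalised to DMSO and no-cell wells. HT-1080-IDH1KD cells, 750/well, had 48 h compound exposure at 37 °C.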
HT1080NT lethal: kills 2HG-producing HT-1080-NT fibrosarcoma cells; hit rate 1.6% among 360,000; HT-1080-NT fibrosarcoma viability, CellTiter-Glo ATP luminescence, 48 h; AID 686970; Potency, µM (top dose mostly 46.1 µM), for the others: at the top dose activity, negative = less viability, most hits filed as cytotoxic;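 also: NT is the 2HG producing partner of a matched IDH1 knockdown line; 0% = DMSO-treated cells and -100% = media-only wells without cells; nearly all actives have a fitted effect of over 55% in size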
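Compounds were tested in concentration-response format on HT-1080-NT cells for 48 hours at 37 degrees C. Cell viability came from CellTiter-Glo luminescence; curves were classified by r2, response magnitude and activity.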
TDP1 cell noCPT: qHTS for Inhibitors of human tyrosyl-DNA phosphodiesterase 1 (TDP1): qHTS in cells in absence of CPT; DT40 Tdp1-/- hTDP1 cells, no CPT, ATP luminescence, 48 h; Potency, µM (top dose mostly 46.2 µM), for inactives: top-dose activity change, negative = growth inhibition, usual class: inhibitors; hit rate 15% among 420,000; also: nearly all actives have a fitted effect of over 55% in size
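Luminescent ATP content (CellTiter-Glo) served as the growth readout. Knockout chicken DT40 cells expressing human TDP1 were exposed to compounds without camptothecin for a minimum 48 hr at 37 °C.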
DT40 TDP1 CPT: growth inhibition of DT40 Tdp1-/-;hTDP1 cells with camptothecin (screen for TDP1 inhibitors); chicken DT40 Tdp1-/-;hTDP1 cells + 20 nM CPT, ATP luminescence, 48 h; Potency, µM (highest dose often 46.2 µM), without a hit: at the highest dose activity change, negative = growth inhibition, most hits filed as inhibitors; hit rate 12% among 420,000; AID 686979; also: nearly all actives have a fitted effect of over 55% in size
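Chicken DT40 Tdp1-/- cells complemented with human TDP1, 400 cells/well, exposed to compounds plus 20 nM camptothecin for at least 48 h at 37 C; viability read as ATP content by CellTiter-Glo luminescence.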
KB-3-1 tox: KB-3-1 parental cell cytotoxicity; KB-3-1 viability, CellTiter-Glo ATP luminescence, 72 h; Potency, µM (titrated, usually from 46.1 µM), usual class: cytotoxic; hit rate 1.4% among 400,000; also: nearly all actives have a fitted effect of over 60% in size
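Here the drug-naive KB-3-1 line serves as comparator for MDR sub-line selectivity; cells received compound titrations, 72 h at 37 °C, then CellTiter-Glo readout.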
KB-V1 cytotox: KB-V1 MDR subline cytotoxicity; hit rate 3.4% among 400,000; KB-V1 MDR cells viability, CellTiter-Glo, 72 h; AID 1347076; Potency, µM (top dose mostly 46.1 µM), most hits filed as cytotoxic; also: nearly all actives have a fitted effect of over 60% in size
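Readout: CellTiter-Glo luminescence, 10 min after addition. Cells: KB-V1 MDR subline, 72 h at 37 degrees C with compound. Analysis: corrected, normalized data fitted to concentration-effect curves.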
Starred values were filed as active, the others as inactive; [ ] = dose if it differs, or a comment. Shown are actives, neighbours in structure and some others; about 19% of the full set was active somewhere. Calls follow the shape of the dose curve; as a rule, active = well fitted curve in the direction sought with a large enough effect; inconclusive = small, poorly fitted or top-dose-only effect, or another doubt; inactive = no such curve, though single readings can be large; an effect the other way counts as inactive or inconclusive. Unless noted, % is scaled to controls: 0 for no effect and ±100 for the full control effect; potency is read from the fitted curve at half-maximal effect.

How did O=C(CC(=O)c1ccccc1)CS(=O)(=O)c1ccccc1 do in these assays?
HT1080 IDH1KD tx: -18%; HT1080NT lethal: 4%; TDP1 cell noCPT: inconclusive; DT40 TDP1 CPT: inconclusive; KB-3-1 tox: inactive; KB-V1 cytotox: 12µM*

How did COc1cccc(C(NC(C)=O)c2nc(-c3ccccc3C)cs2)c1 (configuration not stated) do in these assays?
HT1080 IDH1KD tx: 6%; HT1080NT lethal: -3%; TDP1 cell noCPT: inconclusive; DT40 TDP1 CPT: -10%; KB-3-1 tox: inactive; KB-V1 cytotox: inactive

How did COc1cccc(C(=O)NCC2(c3ccccc3)CCCC2)c1 do in these assays?
HT1080 IDH1KD tx: -22%; HT1080NT lethal: -20%; TDP1 cell noCPT: 15µM*; DT40 TDP1 CPT: inconclusive; KB-3-1 tox: inactive; KB-V1 cytotox: inconclusive

What do the screens show for `CCCCCCCCN1C(=O)[C@H](CC(=O)NCc2cccc(C(F)(F)F)c2)C[C@@]2(C(=O)OC)CC(C)(C)CC=C12`?
HT1080 IDH1KD tx: inconclusive; HT1080NT lethal: inconclusive; TDP1 cell noCPT: 10µM*; DT40 TDP1 CPT: 12µM*; KB-3-1 tox: inconclusive; KB-V1 cytotox: 23µM*

How did COc1ccc(NC(=O)CN2CCCN(S(=O)(=O)c3ccc(Br)cc3)CC2)c(OC)c1 do in these assays?
TDP1 cell noCPT: 23µM*; DT40 TDP1 CPT: inconclusive; KB-3-1 tox: inconclusive; KB-V1 cytotox: inconclusive

Results for CC(C)(C)CNC(=O)C1(C)CCN1C(=O)Cc1ccc(C(C)(C)C)cc1 (configuration not stated) ?
HT1080 IDH1KD tx: -21%; HT1080NT lethal: -14%; TDP1 cell noCPT: inconclusive; DT40 TDP1 CPT: inconclusive; KB-3-1 tox: inactive; KB-V1 cytotox: inactive

Results for CCC(C)NCCOc1cc(C)cc(C)c1C (configuration not stated) ?
HT1080 IDH1KD tx: -3%; HT1080NT lethal: 2%; TDP1 cell noCPT: -29%; DT40 TDP1 CPT: 0%; KB-3-1 tox: inactive; KB-V1 cytotox: inactive

How did O=C(c1c(Cl)cccc1Cl)N1CCN(c2ccccn2)CC1 do in these assays?
HT1080 IDH1KD tx: -7%; HT1080NT lethal: 3%; TDP1 cell noCPT: -18%; DT40 TDP1 CPT: -22%; KB-3-1 tox: inactive; KB-V1 cytotox: inactive

Results for CC(C)N=c1scc(-c2ccco2)n1/N=C/c1ccc(O)c(O)c1 ?
HT1080 IDH1KD tx: -22%; HT1080NT lethal: -9%; TDP1 cell noCPT: 1.5µM*; DT40 TDP1 CPT: 1.6µM*; KB-3-1 tox: inactive; KB-V1 cytotox: inconclusive

Results for Cc1cc(NC(=O)CSc2ccc(Cl)cc2)no1 ?
HT1080 IDH1KD tx: 23%; HT1080NT lethal: 4%; TDP1 cell noCPT: 16µM*; DT40 TDP1 CPT: 13µM*; KB-3-1 tox: inactive; KB-V1 cytotox: inactive

How did CCOc1ccc(NC(=O)c2oc3ccccc3c2NC(=O)C(C)(C)C)cc1 do in these assays?
TDP1 cell noCPT: 18µM*; DT40 TDP1 CPT: inconclusive; KB-3-1 tox: inactive; KB-V1 cytotox: inactive

How did COc1ccccc1N(CC(=O)N/N=C/c1ccc(OCC(=O)NCc2ccco2)cc1)S(=O)(=O)c1ccc(C)cc1 do in these assays?
HT1080 IDH1KD tx: inconclusive; HT1080NT lethal: inconclusive; TDP1 cell noCPT: 13µM*; DT40 TDP1 CPT: inconclusive; KB-3-1 tox: inactive; KB-V1 cytotox: inactive

How did COc1ccc(OC)c(-c2csc(NC(=O)Cn3[nH]c(=O)c4ccccc4c3=O)n2)c1 do in these assays?
HT1080 IDH1KD tx: 21µM*; HT1080NT lethal: inconclusive; TDP1 cell noCPT: inconclusive; DT40 TDP1 CPT: inconclusive; KB-3-1 tox: inactive; KB-V1 cytotox: inactive

Results for CCOc1cc(C)nc(NCCc2ccc(OC)c(OC)c2)n1 ?
HT1080 IDH1KD tx: -1%; HT1080NT lethal: 0%; TDP1 cell noCPT: 20µM*; DT40 TDP1 CPT: inconclusive; KB-3-1 tox: inactive; KB-V1 cytotox: inconclusive

How did CCc1ccc(CN(C)C(=O)C2=CC=CN3CCS(=O)(=O)N=C23)cc1 do in these assays?
HT1080 IDH1KD tx: 22%; HT1080NT lethal: 19%; TDP1 cell noCPT: -18%; DT40 TDP1 CPT: -15%; KB-3-1 tox: inactive; KB-V1 cytotox: inactive

How did CNC(=O)C1CCC(Cn2c(=O)c3sccc3n(CC(=O)Nc3ccc(C)c(F)c3)c2=O)CC1 (configuration not stated) do in these assays?
TDP1 cell noCPT: inconclusive; DT40 TDP1 CPT: inconclusive; KB-3-1 tox: inactive; KB-V1 cytotox: inconclusive

How did COc1cc(NC(=O)c2c3c(nc4ccccc24)C(=O)N(C2CCCCC2)C3)cc(OC)c1 do in these assays?
TDP1 cell noCPT: -15%; DT40 TDP1 CPT: -21%; KB-3-1 tox: inactive; KB-V1 cytotox: inactive

What do the screens show for `CCc1ccccc1N(C)C(=O)c1cc2c(Cl)nc3ccc(C)cc3c2s1`?
TDP1 cell noCPT: 18µM*; DT40 TDP1 CPT: inconclusive; KB-3-1 tox: inactive; KB-V1 cytotox: inactive

Results for O=C(NNC(=O)c1ccc([N+](=O)[O-])cc1C(=O)O)c1ccncc1 ?
HT1080 IDH1KD tx: 22%; HT1080NT lethal: 12%; TDP1 cell noCPT: 8%; DT40 TDP1 CPT: 8%; KB-3-1 tox: inactive; KB-V1 cytotox: inconclusive

How did Cc1ccc(Cl)cc1-n1ncc2c(NCCCc3ccccc3)ncnc21 do in these assays?
TDP1 cell noCPT: inconclusive; DT40 TDP1 CPT: 7.3µM*; KB-3-1 tox: inconclusive; KB-V1 cytotox: inconclusive

Results for COc1ccc(NC(=O)CCCN(C)S(=O)(=O)c2ccc(C)cc2)cc1 ?
HT1080 IDH1KD tx: -3%; HT1080NT lethal: -3%; TDP1 cell noCPT: inconclusive; DT40 TDP1 CPT: inconclusive; KB-3-1 tox: inactive; KB-V1 cytotox: inconclusive

How did COCCN1C(=O)COc2ccccc2C1C(=O)NC(C)(C)C (configuration not stated) do in these assays?
HT1080 IDH1KD tx: 2%; HT1080NT lethal: 16%; TDP1 cell noCPT: 0%; DT40 TDP1 CPT: -4%; KB-3-1 tox: inactive; KB-V1 cytotox: inconclusive

How did CC(NCc1ccc(OCc2ccc(Cl)cc2)cc1)C(O)c1ccccc1 (configuration not stated) do in these assays?
HT1080 IDH1KD tx: 18µM*; HT1080NT lethal: 23µM*; TDP1 cell noCPT: inconclusive; DT40 TDP1 CPT: 15µM*; KB-3-1 tox: inconclusive; KB-V1 cytotox: inconclusive
